Bioassay records (PubChem BioAssay)
MITF act – activators of MITF-driven TRPM1 promoter activity in SK-MEL-5 cells | SK-MEL-5 TRPM1-promoter luciferase, 24 h; % of positive control, neutral wells = 0 | activation, % at 12.5 µM | 300,000 compounds, 0.75% hits | AID 588334;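 active = mean activation of at least 80% with every replicate also reaching 80%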;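 note: 0% = neutral control wells and 100% = parthenolide positive control wells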
EBV LMP1 NFkB – inhibitors of Epstein-Barr LMP1-induced NF-kappaB reporter; LMP1-induced NF-kappaB luciferase reporter cells, luminescence; inhibition, % at 12.5 µM; 350,000 compounds, 0.69% hits; AID 504558; in the data active = inhibition above about 41%;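 note: 0% = neutral control wells and 100% = reference inhibitor control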
esBAF inh – inhibitors of esBAF chromatin remodeling in mouse ES cells | Bmi1-luciferase knock-in reporter, 24 h; 100% = twice the neutral-well signal | reporter increase, % at 12.5 µM | 350,000 compounds, 2% hits | AID 602393; in the data active = activation above about 40%;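 note: 0% = median of the plate's neutral control wells and 100% = double that signal; a rise in the Bmi1 reporter signal indicates esBAF inhibition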
C2C12 statin – suppression of simvastatin myotoxicity | C2C12 myotubes + simvastatin, ATP luminescence, 48 h; scaled: DMSO 0, geranylgeraniol control 100 | rescue of ATP level, % at 7.49 µM | 330,000 compounds, 0.78% hits | AID 602340;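 active = mean ATP rescue above about 67%, or every replicate alone reaching that limit, limit read from the data, passing the limit was not always enough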;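 note: myotubes were challenged with 10 µM simvastatin during compound exposure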
Wnt act – activates Wnt/beta-catenin signaling in a reporter cell assay. activator, plate reader. activation, % at 9.35 µM. 300,000 compounds, 1.2% hits; in the data active = activation above about 30%, passing the limit was not always enough;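 note: 0% = neutral control wells and 100% = positive control wells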
MITF TRPM1 inh – reduces MITF-dependent TRPM1 promoter luciferase signal; SK-MEL-5 TRPM1 promoter luciferase, 24 h; inhibition, % at 12.5 µM; AID 488899; 330,000 compounds, 0.83% hits;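 active = mean inhibition across replicates of 60% or more, whatever share of single replicates reaches that level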
An asterisk follows results filed as active; ? = inconclusive; nt = no result given. Most compounds without a hit are left out; they make up all but 4% or so of the library.

SMILES	MITF act	EBV LMP1 NFkB	esBAF inh	C2C12 statin	Wnt act	MITF TRPM1 inh
O=C(c1cc(-c2ccccc2O)on1)N1CCCCCC1	125.1*	-21.8	59.7*	4.2	28.4	-127.0
CCN(c1ccc(C)cc1C)S(=O)(=O)c1nnc(NC(=O)c2ccco2)s1	8.0	0.8	2.4	-8.9	3.0	-2.7
O=C(c1cc(-c2ccccc2O)on1)N1CCOCC1	96.2*	-9.3	50.7*	33.3	35.4*	-90.4
COc1cc(S(=O)(=O)N2CCN(c3ccccc3F)CC2)c(OC)cc1Cl	12.1	-8.9	-3.4	18.4	nt	-12.8
c1ccc(-c2ncc(CN3CCN(c4ccccn4)CC3)[nH]2)cc1	-1.9	-15.2	1.6	79.0*	-3.5	-1.1
COc1c(Br)cc([N+](=O)[O-])c(OC)c1C(=O)NC(=O)Nc1cc(Cl)cc(Cl)c1	nt	-0.4	nt	nt	-8.6	3.8
CC[n+]1c(/C=C/Nc2ccccc2)sc2ccccc21	nt	5.5	-21.3	13.3	-4.3	6.4
C[C@@H]1CN([C@@H](C)CO)C(=O)Cc2cc(NC(=O)CCCCCC(=O)Nc3ccccc3N)ccc2O[C@H]1CN(C)Cc1ccc(C(F)(F)F)cc1	nt	nt	-5.8	?	nt	nt
Cn1c(C(=O)NCc2ccccn2)cc2c(=O)n3ccccc3nc21	?	-5.2	53.6*	7.7	nt	-83.9
CCCCN(CCCC)S(=O)(=O)c1ccc(OC)c2ncccc12	-26.1	10.9	0.1	65.7*	nt	25.9
CCOC(=O)c1c(NC(=O)COC(=O)c2nc(Cl)ccc2Cl)sc(C(=O)N(C)C)c1C	2.3	0.6	7.7	-5.5	-3.7	0.0
CC(C)NC(=O)N(C)C[C@H]1Oc2ccc(NC(=O)Nc3ccc(C(F)(F)F)cc3)cc2C(=O)N([C@@H](C)CO)C[C@@H]1C	nt	nt	-0.6	50.5	nt	nt
O=C(COC(=O)Cn1cnc2ccccc21)Nc1cc(S(=O)(=O)N2CCOCC2)ccc1Cl	-5.3	0.9	-4.5	5.9	-1.2	5.6
C[C@H](CO)N1C[C@H](C)[C@H](CN(C)S(=O)(=O)c2cccs2)Oc2ccc(NC(=O)Nc3cccc4ccccc34)cc2CC1=O	nt	nt	8.4	18.4	nt	nt
O=[N+]([O-])c1ccc2oc(C3CCCCC3)nc2c1	78.6	-11.6	44.3*	-7.6	19.0	-76.0
Cc1ccccc1S(=O)(=O)N(C)C[C@H]1OCc2cnnn2CCCC(=O)N([C@@H](C)CO)C[C@H]1C	nt	0.9	0.5	-1.6	12.6	nt
CCOc1cc(NC(=S)NCC2CCCO2)c(OCC)cc1NC(=O)c1ccc(OC)cc1 (stereo unspecified)	6.7	-3.4	2.5	-0.9	nt	-11.3
Nc1c(N(C(=O)Nc2ccc(Cl)c(Cl)c2)C2CCCC2)c(=O)[nH]c(=O)n1Cc1ccccc1	-76.3	-11.9	-11.8	-46.8	nt	77.2*
CC1(C)CC(=O)c2sc(N3CCCCC3)nc2C1	49.8	-9.8	50.8*	13.1	nt	-47.6
COC(=O)c1ccc(OCCOc2ccccc2)cc1	74.6	-12.9	45.7*	-5.9	nt	-73.5
Cc1ccc2c(c1)N(C(=O)CSc1nncn1C)C(C)(C)c1ssc(=S)c1-2	9.7	-8.7	-2.7	-0.2	nt	-1.5
COc1ccc(NC(=S)Nc2ccc3nccnc3c2)cc1	87.6*	-15.6	64.7*	1.1	nt	-76.8
CC(=O)c1ccc(NC(=O)c2cccc(S(=O)(=O)N3CCN(C)CC3)c2)cc1	73.6	-19.8	57.7*	1.2	5.9	-64.1
CCOC(=O)c1ccc(-c2ccc(C=O)o2)cc1	57.9	-20.9	54.0*	-9.9	52.6*	-59.3
Cc1cc(C)cc(-n2nnnc2SCC(=O)N2CCOCC2)c1	-2.7	-3.7	-0.9	17.4	-3.4	0.6
SMILES	MITF act	EBV LMP1 NFkB	esBAF inh	C2C12 statin	Wnt act	MITF TRPM1 inh
CCCCCCCSc1ncnc2[nH]ncc12	24.0	3.8	70.2*	-7.0	3.5	-30.8
O=C(Oc1c(CN2CCOCC2)cc(Cl)c2cccnc12)c1ccc(F)cc1	-62.8	58.4*	-9.2	-6.5	nt	64.5*
O=C(Nc1ccc(S(=O)(=O)N2CCCC2)cc1)N1c2ccccc2Sc2ccccc21	-0.4	-8.5	-14.0	7.0	3.8	1.0
CCCC(C(=O)NC1CCCC1)N(C(=O)Cn1nnc(-c2ccc(C)o2)n1)C1CCCC1 (stereo unspecified)	6.9	0.7	8.6	-2.8	-0.2	-5.0
Clc1ncccc1-c1nc2ccccc2s1	26.9	-17.3	nt	nt	10.0	-39.1
Cc1cccc(-c2noc(-c3ccno3)n2)c1	45.0	-5.3	nt	nt	8.4	-49.3
Cc1cc(Cl)c2oc(C(=O)N(C)Cc3cc(C)[nH]n3)c(C)c2c1	4.3	2.4	1.1	0.0	8.7	-2.9
CC(=O)Nc1cccc(C(=O)Nc2ccc(S(=O)(=O)N3CCCCC3)cc2)c1	-7.0	1.0	9.2	-17.1	-1.7	8.1
Cc1noc(N)c1C(=O)Nc1ccc(C(C)(C)C)cc1	85.7*	-16.9	nt	nt	50.5*	-86.7
Oc1nc(Nc2ccccc2)sc1/C=C1\C=Nc2ccccc21	88.2*	-114.9	61.5*	-9.1	23.1	-91.0
CCCCC(=O)NC(c1ccc(Cl)cc1)c1ccc2cccnc2c1O (stereo unspecified)	nt	67.1*	-59.6	-6.4	-4.2	nt
Cc1ccc(/C=C2\Sc3ccccc3C2=O)s1	6.5	-46.7	26.5	87.3*	72.4*	-12.0
COc1ccc(Cl)cc1NC(=O)CC(C)=O	nt	-0.7	-6.0	91.7*	-0.7	4.2
Cc1ccc2[nH]c(=O)c(CN(CCc3ccccc3)C(c3nnnn3Cc3ccco3)C(C)C)cc2c1 (stereo unspecified)	-5.6	3.3	nt	nt	35.9*	7.8
CC(OC(=O)c1ccc(-n2cnnn2)cc1)C(=O)Nc1ccccc1F (stereo unspecified)	5.2	0.5	2.5	-5.0	51.3*	-4.2
O=C(CN1C(=O)c2ccc([N+](=O)[O-])cc2C1=O)Nc1cc(S(=O)(=O)N2CCOCC2)ccc1Cl	-3.2	-3.1	-2.7	8.0	3.7	3.0
COc1ccc(C(=O)Nc2cc(OC)cc(OC)c2)cc1	nt	-2.4	-0.1	-13.0	-1.9	-20.2
Cc1ccc(SCCNC(=S)Nc2cc(C)ccc2C)cc1	5.5	-7.7	-0.1	73.1*	nt	-3.6
CCCCNc1nc(CC(C)=O)ns1	-1.9	2.2	4.7	-1.6	0.3	7.9
C[C@H]1CN([C@@H](C)CO)C(=O)c2cccc(NS(=O)(=O)c3ccc(Cl)cc3)c2O[C@H]1CN(C)Cc1ccc(Oc2ccccc2)cc1	nt	nt	-0.8	32.8	nt	nt
CCc1sc(C(=O)N2CCc3ccccc32)cc1C	63.6	-42.4	nt	nt	39.2*	-58.7
CC(C)(C)c1ccc(C(=O)NCCOc2ccccc2F)cc1	-24.7	6.3	-50.3	-10.8	-0.9	25.6
CC(=O)C1=C(NC(=O)c2ccc(F)cc2)CC2C1C2(C)C (stereo unspecified)	22.5	-9.2	8.6	-7.5	3.1	-21.2
